The list is not random: actives were taken first. Their share in the collection is about 1.8%.
ABCB6 inh MLPCN = human ABCB6 transporter inhibition; Q9NP58; K562-ABCB6 porphyrin accumulation, flow cytometry, 1 h; hits give low values; fluorescence ratio to DMSO, % at 10 µM; 0.19% of 360,000 active; AID 602162;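 active = fluorescence ratio to DMSO below 75%, the collection mean minus 3 SD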;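 also: signal is porphyrin accumulated inside mitochondria; lower ratio means ABCB6 inhibition with less porphyrin fluorescence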
GSIS activator = GLuc luminescence reporter in INS-1E cells, primary screen for activators of glucose-dependent secretion of insulin. 0.61% of 370,000 active. activation, % at 16.6 µM. AID 743287. INS-1E GLuc reporter insulin secretion, 2-3 h;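 active = lowest replicate activation of at least 40%, so every replicate reaches that level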
iPSC survival up = hiPSC single-cell survival enhancement. ATPlite luminescence; 100% = ROCK inhibitor wells, 0% = DMSO. survival enhancement, % at 20 µM. 0.044% of 360,000 active; in the data active = survival enhancement above about 18%;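 also: cells exposed to compounds for 16 hours before the ATP read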
CendR NRP1 mod = alters CendR peptide binding to human NRP-1 | FAM-RPARPAR peptide binding to NRP-1, fluorescence polarization | inhibition, % at 25 µM | 0.85% of 360,000 active | AID 602438;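 active = inhibition or corrected inhibition above about 18%, plus a signal ratio from 0.5 to 1.5, limit read from the data, passing the limit was not always enough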
ARNT TACC3 PPI = ARNT/TACC3 interaction disruption; Q9Y6A5; AlphaScreen His-ARNT PAS-B/GST-TACC3 binding, luminescence; TACC3 fragment carries E629A point mutation; inhibition, % at 9.99 µM; 0.66% of 390,000 active;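 active = mean inhibition of replicates at least 50% and at least half of replicates each reaching 50%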
Of the large screens only hits and unclear results are named; the others gave an inactive call; ! = not active in a repeat.

CCS(=O)(=O)NCC[C@@H]1CC[C@@H](NC(=O)C2CCCCC2)[C@H](CO)O1	none (no result: ABCB6 inh MLPCN, iPSC survival up, CendR NRP1 mod, ARNT TACC3 PPI)
C[C@@H]1CN([C@@H](C)CO)C(=O)Cc2cc(NC(=O)CCCCCC(=O)Nc3ccccc3N)ccc2O[C@@H]1CN(C)Cc1ccccc1	none (no result: ABCB6 inh MLPCN, iPSC survival up, CendR NRP1 mod)
O=C(NCc1cccnc1)c1cccc(S(=O)(=O)NCc2ccccc2)c1	GSIS activator 46
COC(=O)C1=C(C)N(Cc2ccc(C(F)(F)F)cc2)C(=NCC2CC2)NC1c1ccccc1 (centres undefined)	GSIS activator 60 (no result: ABCB6 inh MLPCN, iPSC survival up, CendR NRP1 mod, ARNT TACC3 PPI)
O=C(C[C@H]1CC[C@@H]2[C@H](COC[C@@H](O)CN2CC2CCCC2)O1)NCC1CC1	none (no result: ABCB6 inh MLPCN, iPSC survival up, CendR NRP1 mod, ARNT TACC3 PPI)
COCCC(=O)N1CCc2c([nH]c3ccccc23)C1C(C)(C)C (centres undefined)	none
O=C(O)c1ccc(Nc2ncnc3scc(-c4ccccc4)c23)cc1	none
Cc1cc(Cl)ccc1NC(=O)CSc1nnc(-c2ccncc2)n1Cc1ccco1	none (no result: GSIS activator, ARNT TACC3 PPI)
CSc1nc(N2CCOCC2)c2sccc2n1	GSIS activator 76.0
Cc1ccccc1/C=N/N1C(=O)CSC1=S	ARNT TACC3 PPI 38.9
CCS(=O)(=O)c1ncc(Cl)c(C(=O)Nc2ccc(S(=O)(=O)N3CCC(C)CC3)cc2)n1	ABCB6 inh MLPCN 44.0
C[C@@H]1CN([C@@H](C)CO)C(=O)c2ccccc2-c2ccccc2CO[C@@H]1CN(C)C(=O)[C@H]1CCCN1C	none (no result: ABCB6 inh MLPCN, iPSC survival up, CendR NRP1 mod, ARNT TACC3 PPI)
O=C(CN1CCOCC1)N1CC2(C1)[C@H](c1ccccc1)[C@H](CO)N2Cc1ccc(F)cc1	none (no result: ABCB6 inh MLPCN, iPSC survival up, CendR NRP1 mod, ARNT TACC3 PPI)
O=C(/C=C/c1ccc(-c2ccccc2[N+](=O)[O-])o1)c1ccco1	CendR NRP1 mod 27.8
O=S(=O)(c1ccccc1F)N1C[C@@H]2N[C@H](C1)C2c1ccc(/C=C/c2ccccc2)cc1 (some centres undefined)	GSIS activator 171! (no result: ABCB6 inh MLPCN, iPSC survival up, CendR NRP1 mod, ARNT TACC3 PPI)
C/C(=N\NC(=S)NCCc1ccccc1)c1cccs1	CendR NRP1 mod 28
CCCCCCCCCCCCCCCC[n+]1ccc(/C=N/O)cc1	GSIS activator 47
C#CCOCCOCCOCCNc1nc(N2CCN(C(=O)CCCCCCCCCCNC(=O)[C@@H](CCSC)n3cc(CCO)nn3)CC2)nc(N2CCN(C(=O)CCCCCCCCCCNC(=O)[C@H](CCCN=C(N)N)n3cc(C[C@@H](C)CC)nn3)CC2)n1	CendR NRP1 mod 20.9 (no result: GSIS activator)
O=C1C[C@H](c2ccccc2)C(=O)N[C@@H](c2ccc(F)cc2)C/C=C\CCN1	none (no result: ABCB6 inh MLPCN, iPSC survival up, CendR NRP1 mod, ARNT TACC3 PPI)
CN(C)CCNC(=O)c1cccc(-c2cc(NC=O)c3ncc(-c4cccc(C(F)(F)F)c4)n3c2)c1	GSIS activator 124 (no result: ARNT TACC3 PPI)
O=C(O)C[C@H]1c2cc(F)ccc2S(=O)(=O)N1C1CCCC1	none (no result: ARNT TACC3 PPI)
C/C(=N\NC(=O)c1ccc(Cl)cc1)c1ccccn1	ARNT TACC3 PPI 82
COCC(=O)N1CCC2(CC1)CN(C(=O)COC)[C@H](CO)c1c2c2ccc(OC)cc2n1C	none (no result: ABCB6 inh MLPCN, iPSC survival up, CendR NRP1 mod, ARNT TACC3 PPI)
N#CCCN1CCNCC1	CendR NRP1 mod 34 (no result: GSIS activator)
CCCCC1=CC2=CC(=O)C(C)(OC(=O)CC)C(=O)C2=CN1C(CO)CO (centres undefined)	CendR NRP1 mod 35.3
O=C1CN(Cc2ccccc2)C[C@@H]2[C@H](c3ccc(-c4ccccc4)cc3)[C@H](CO)N12	none (no result: ABCB6 inh MLPCN, iPSC survival up, CendR NRP1 mod, ARNT TACC3 PPI)
O=C(c1ccco1)N1CCN(C(=O)c2ccccc2OC(=O)C23CC4CC(CC(C4)C2)C3)CC1	CendR NRP1 mod 20 (no result: GSIS activator)
C[C@@H]1CCCCO[C@H](CN(C)C(=O)Nc2cccc3ccccc23)[C@@H](C)CN([C@@H](C)CO)C(=O)c2cc(N(C)C)ccc2O1	none (no result: ABCB6 inh MLPCN, iPSC survival up, CendR NRP1 mod, ARNT TACC3 PPI)
Cc1noc(C)c1NC(=O)Nc1ccc2c(c1)CC(=O)N([C@@H](C)CO)C[C@@H](C)[C@H](CN(C)C(=O)NC(C)C)O2	none (no result: ABCB6 inh MLPCN, iPSC survival up, CendR NRP1 mod)
O=C(COc1ccc(Cl)cc1)NCCCn1ccnc1	ARNT TACC3 PPI 47 (no result: GSIS activator)
CN(c1ccccc1)S(=O)(=O)c1ccc(NC(=O)c2ccccc2)cc1	none
CCOCCCNC(=O)C(c1ccccc1)N(Cc1cccs1)C(=O)c1ccccc1O (centres undefined)	none
O=c1[nH]c(-[n+]2ccccc2)c(/C=N/NC([S-])=Nc2ccccc2)s1	none
C=CCN=c1scc(-c2ccco2)n1/N=C/c1ccc(O)c(O)c1O	ARNT TACC3 PPI 49
CC(C)C(=O)O/N=C(\N)c1ccccn1	none (no result: GSIS activator)
C/C(=N/NC(=O)c1ccc(Br)s1)c1cccnc1	none
CC(=O)NC(c1ccco1)c1ccc2cccnc2c1O (centres undefined)	ARNT TACC3 PPI 63
C[C@@H]1CN([C@H](C)CO)C(=O)CCCn2cc(nn2)CO[C@H]1CN(C)Cc1ccncc1	none (no result: ABCB6 inh MLPCN, iPSC survival up, CendR NRP1 mod, ARNT TACC3 PPI)
COc1cc(O)c(C(CC(=O)N2CCOCC2)c2ccc3c(c2)OCO3)c(OC)c1 (centres undefined)	CendR NRP1 mod 28
CC1=NN(C(N)=S)C(=O)C1N=Nc1ccccc1O (centres undefined)	ARNT TACC3 PPI 76
COc1cc(NC(=O)c2c(-c3ccccc3Cl)noc2C)c2ncccc2c1	GSIS activator 50.7
CC(C)(C)c1cc[n+](-c2[nH]c(=O)sc2/C=N/NC(=O)c2ccccc2[O-])cc1	CendR NRP1 mod 27
COc1ccccc1N(CC(=O)NCC1CCCO1)C(=O)CNS(=O)(=O)c1ccc(C)cc1 (centres undefined)	none
O=C(CC1CC1)N1CC(=O)N2[C@H](C1)[C@@H](c1ccc(C#Cc3ccccc3)cc1)[C@@H]2CO	none (no result: ABCB6 inh MLPCN, iPSC survival up, CendR NRP1 mod, ARNT TACC3 PPI)
CCNC(=O)NC(=O)CSc1ccccc1F	CendR NRP1 mod 35
COc1ccc(OCc2n(CC(=O)OC3CC(C)CCC3C(C)C)c3ccccc3[n+]2C)cc1 (centres undefined)	GSIS activator 271
COc1ccc2c3c([nH]c2c1)[C@H](CO)N(Cc1nccs1)CC31CCN(C(=O)C2CCCC2)CC1	none (no result: ABCB6 inh MLPCN, iPSC survival up, CendR NRP1 mod, ARNT TACC3 PPI)
COC(=O)C1=C(C)N(Cc2ccc(C(F)(F)F)cc2)C(=NCc2ccccc2)NC1c1ccc(Cl)cc1 (centres undefined)	GSIS activator 726 (no result: ABCB6 inh MLPCN, iPSC survival up, CendR NRP1 mod, ARNT TACC3 PPI)
O=C(C[C@@H]1CC[C@@H](NS(=O)(=O)c2ccc(F)cc2)[C@H](CO)O1)NCc1ccccc1F	none (no result: ABCB6 inh MLPCN, iPSC survival up, CendR NRP1 mod, ARNT TACC3 PPI)
O=C1c2cccc3cccc(c23)C(=O)C1(O)O	CendR NRP1 mod 54
Nc1ccn(CC(=O)NCc2ccc3[nH]ccc3c2)c(=O)n1	CendR NRP1 mod 32
O=C1N=C(N2C=CC(=C3C=CNC=C3)C=C2)/C(=C/N=NC(=O)c2ccccc2O)S1	CendR NRP1 mod 41.4
CCNC(=O)[C@H]1[C@H](CO)[C@H]2Cn3c(ccc(-c4ccncc4)c3=O)[C@@H]1N2CC1CC1	none (no result: ABCB6 inh MLPCN, iPSC survival up, CendR NRP1 mod)
CCOc1ccc(CCNC(=O)COC(=O)COc2cc(C)cc(C)c2)cc1OCC	GSIS activator 45
N/C(=N\OS(=O)(=O)c1ccccc1)c1ccccn1	ARNT TACC3 PPI 65
O=c1cc(-c2ccccc2)nc(SCc2ccccc2)[nH]1	GSIS activator 79 (no result: ARNT TACC3 PPI)
Cc1cc(C(=O)Nc2cccc3c2O[C@H](CN(C)C(=O)Nc2ccc(C(F)(F)F)cc2)[C@@H](C)CN([C@H](C)CO)C3=O)n(C)n1	none (no result: ABCB6 inh MLPCN, iPSC survival up, CendR NRP1 mod)
O=C(C[C@@H]1C=C[C@@H](NC(=O)Cc2ccccn2)[C@H](CO)O1)NCCc1ccccc1	none (no result: ABCB6 inh MLPCN, iPSC survival up, CendR NRP1 mod)
Cc1ccc(S(=O)(=O)Nc2ccc3c(c2)C(=O)N([C@@H](C)CO)C[C@@H](C)[C@@H](CN(C)CC2CCCCC2)OCCCC[C@@H](C)O3)cc1	none (no result: ABCB6 inh MLPCN, iPSC survival up, CendR NRP1 mod)
CCOc1ccc(CCNC(=O)COC(=O)/C=C/c2ccccc2OC)cc1OCC	GSIS activator 47
C/C(=N/Oc1nc(C)cc(C)n1)c1ccc(F)cc1	GSIS activator 64
Cc1c(C)c2ccc(OS(C)(=O)=O)c(C)c2oc1=O	ABCB6 inh MLPCN 69.0
CCC(=O)N(C)C[C@@H]1Oc2cc(C3=CCCCC3)ccc2S(=O)(=O)N([C@@H](C)CO)C[C@@H]1C	none (no result: ABCB6 inh MLPCN, iPSC survival up, CendR NRP1 mod, ARNT TACC3 PPI)
Cc1cccc(C)c1OCC(=O)N=Nc1c(O)[nH]c2ccc(Br)cc12	GSIS activator 51
